Assay results published in the supplement of paper PMC12632987.

T1: USP38, Q8NB14
T1 chain: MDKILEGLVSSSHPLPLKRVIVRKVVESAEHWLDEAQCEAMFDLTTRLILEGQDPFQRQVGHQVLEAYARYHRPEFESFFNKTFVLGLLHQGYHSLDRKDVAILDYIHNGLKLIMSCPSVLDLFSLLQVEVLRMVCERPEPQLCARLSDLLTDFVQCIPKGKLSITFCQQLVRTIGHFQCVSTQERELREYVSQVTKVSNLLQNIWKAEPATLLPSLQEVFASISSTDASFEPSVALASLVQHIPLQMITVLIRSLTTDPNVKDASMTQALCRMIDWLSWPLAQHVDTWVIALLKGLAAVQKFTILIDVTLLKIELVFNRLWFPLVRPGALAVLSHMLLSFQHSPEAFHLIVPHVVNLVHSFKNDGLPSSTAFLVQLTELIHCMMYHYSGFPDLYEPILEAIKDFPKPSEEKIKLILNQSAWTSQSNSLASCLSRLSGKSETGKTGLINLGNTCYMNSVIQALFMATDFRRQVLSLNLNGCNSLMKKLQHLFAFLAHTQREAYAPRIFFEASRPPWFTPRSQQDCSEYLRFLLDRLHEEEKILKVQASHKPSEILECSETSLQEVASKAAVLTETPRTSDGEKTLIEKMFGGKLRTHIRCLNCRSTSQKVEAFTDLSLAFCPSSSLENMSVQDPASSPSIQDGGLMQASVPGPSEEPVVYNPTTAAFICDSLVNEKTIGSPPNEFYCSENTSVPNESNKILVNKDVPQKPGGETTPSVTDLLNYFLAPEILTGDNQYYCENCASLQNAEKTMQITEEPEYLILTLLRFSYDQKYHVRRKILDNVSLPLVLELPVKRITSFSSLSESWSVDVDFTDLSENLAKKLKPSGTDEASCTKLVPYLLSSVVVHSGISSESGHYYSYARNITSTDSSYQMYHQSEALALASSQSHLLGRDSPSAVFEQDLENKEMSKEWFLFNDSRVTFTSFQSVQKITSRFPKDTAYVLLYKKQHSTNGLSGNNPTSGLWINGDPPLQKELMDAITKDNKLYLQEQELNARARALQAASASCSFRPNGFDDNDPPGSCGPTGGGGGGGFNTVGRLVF


Molecular target: T1, USP38, Q8NB14
Assay: median log2 fold change of GCK-ALFA target abundance (FLAG IP / Myc IP barcode read proportion) (log2 ratio); each designed protein is fused to an ALFA-tag nanobody in HEK293 cells to bring the named protein to FLAG-tagged glucokinase (GCK); Myc marks an untargeted standard; higher = target protein stabilised (more abundant)
Settings: target protein: 3xFLAG-MCP-GCK-ALFA reporter; HEK293 landing pad (RPLP)
Method in brief: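 An ALFA-nanobody-fused binder library was recombined into HEK293 landing-pad cells and induced with 2 μg mL^−1 doxycycline. Cells were transfected with a plasmid expressing a FLAG-tagged target and a Myc-tagged standard. After 48 h, lysates underwent anti-FLAG and anti-Myc immunoprecipitation, and circular RNA barcodes were reverse transcribed, amplified and sequenced. Target abundance is the per-binder median log2 ratio of FLAG to Myc barcode read proportions. Barcodes needed ≥10^−7 proportion in both replicates, binders ≥3 barcodes per replicate, and a 10^−6 pseudocount was added; the two replicates were pooled.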

| Binder | median log2 fold change |
| --- | --- |
| usp_38_diff_out_18_14_318 (protein) SEELIKQTLSNVKKLTEEVKKDTKRTLKILEKLKDDKESALSLIDTRIQALNGVIKYAEELKKEAEKLGNKELAEAAKELIKAAKEAKKELEKRKKALKE | -0.746 |
| usp_38_diff_out_18_14_323 (protein) SEELREATKSNLKTLTAEIKEWTARRLKVIEKLKDDPESATSLLDTAKQALQGVIKYAEEVKREAEEEGDEELKKAATETKKAAEDALKQLEAKEAKLKA | -0.403 |
| usp_38_diff_out_18_14_328 (protein) SAELREALLSNLETLTKEVKEVTERTLKIVDKLKGDPEAARSLLDTRIQALEGVIKYAEEVAKEAKAAGDKELEAAAEKLKKEAEKAKKELEEKKKALEA | -0.102 |
| usp_38_diff_out_18_14_311 (protein) AEELAQAELDNLKSLTTAVTADTARVIRLLEQSKDDPERVKRIYERAKRNLAGVETYAQEVKARAEAAGDADLVAAADALLATVAAARAAIEAAYKAVMA | -0.0344 |
| usp_38_diff_out_18_14_324 (protein) SEELIKARISNLKSLTEEVKKVTARKLKVIDALKDDPESATALIDTQLQALEGVIKYAEEEKKEAEKLGNEELIKAAEELKKAAEEAKAELEKKRKELAA | 0.13 |
| usp_38_diff_out_18_14_327 (protein) SEELKEALLSNLKLLKEEVKKDTERTLKILEKLKGDPESARSLIDTRIQALEGVIKYAEEVAKMAKEEGDEELKKAAEELKKEAEEAKKKLEEKRKELEK | -0.444 |
| usp_38_diff_out_18_14_312 (protein) SEEEAEALLSSVEILTADVERDTARKIRLLEAAKDDPELVERIYERALRDLAGVEAYAEEVLAQAKAEGNAELEAAAQALLATVAAARARLEAAYAAVRA | 0.0395 |
| usp_38_diff_out_18_14_319 (protein) MEELIEAEKANLKSLTAEVERDTARRLAVVDALRDDPDAAQSLLDTAAQALQGVIAYAEEVAKRAEELGNEELKKAAEELKAAARAALARLEARRAELAA | 0.235 |
| usp_38_diff_out_18_14_325 (protein) DAELIAATLANLKSLTEETKKDTERLEKVVEKLKDDPESARSLLETRRQAYEGVKEYAEETKKEAEANGDKELAAAAQELKDAAEKALEKIDKLLKELEA | 0.134 |
| usp_38_diff_out_18_14_314 (protein) SEELEEAELSALKTLTADVEADTARKIELLEKAKDDPERVKRIYDRALRDLAGVRTYAEEVLKRAKERGNEELLAAAEALLATVDAAEARLTAKYEEVMK | 0.22 |
| usp_38_diff_out_18_14_317 (protein) SEELSKALLSNLKTLTKEVEEDTKRLEKIVEALKDDPEAARSLLETRRQAYEGVAKYAKEVLKEAKEAGDEELAKAAEELLKAAEKALEEVEKRLKELEE | -0.378 |
| usp_38_diff_out_18_14_315 (protein) SEELQEAELSSLKILKEDVVRDTERAIRLLEKSKDDPERVKRIYERRMRNLAGVREYAKEVLERAKKEGNEELLKAAEELLKTVDAAEERLEAKYKEVMA | 0.253 |
| usp_38_diff_out_18_14_316 (protein) SEEEEEALLSAVEILKADVERDTDRKIRLLEKAKDDPELVERIYERALRDLAGVEAYAKEVEKEAKKNGNEKLLKAAKELLKTVAAARERLEAAYKEVMA | 0.00386 |
| usp_38_diff_out_18_14_326 (protein) SEELTEATLSNLKSLTEETKKTTERLKKIVEKLKDDKESALSLLDTRTQAFKGVLKYAEETEKEAKKAGNEELLAAAKELKEAAKKALEEIEKLKKELEE | -0.166 |
| usp_38_diff_out_18_14_313 (protein) SEELREAEKSSLEILKKDVEEDTERKIKLLKKAKNDPERVKRIYERAMRDLEGVKKYAEEVLKRAEEEGDEETKKAAEELLKKVEEARERLEKAYKEVME | 0.328 |
| usp_38_diff_out_18_14_310 (protein) SEELAEAEKSNLEKLTKEVEEDTERVIRLLEKAKDDPERVKRIYERAKRNLAGVETYAKEILERAKKAGDEETKKAAEELLKKIAEARERIEKAYEEVMK | 0.384 |
